HEK293 tox: qHTS of GLP-1 Receptor Inverse Agonists: Cytotox Screen | AID 624418, 2012 | HEK293 cAMP-luciferase reporter cells, luminescence, 24 h | hit rate 0.13% among 410,000 | Potency, µM (top dose mostly 38.3 µM), without a hit: at the top dose activity change, negative = inhibition, hits mostly inhibitors;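 note: loss of luciferase light is scored as toxicity; % is set by controls: 0 for no effect and ±100 for the full control effect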
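A 23 nL compound transfer followed 12 hours of cell culture at 37 deg C; exposure then lasted 24 hr. Luciferase assay detection reagent was dispensed and plates read for luminescence after a 12 min room-temperature wait.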
GLP-1R agonist: qHTS of GLP-1 Receptor Agonists; Potency, µM (highest dose often 45.6 µM), inactives show at the highest dose activation, most hits filed as activators; HEK293 GLP-1R CRE-luciferase, luminescence, 4-6 h; cells express a hypersensitive GLP-1R form; hit rate 0.007% among 380,000; AID 624172, 2012; note: % of control where 0% means no effect
Target sequence (P43220 whole entry, looked up): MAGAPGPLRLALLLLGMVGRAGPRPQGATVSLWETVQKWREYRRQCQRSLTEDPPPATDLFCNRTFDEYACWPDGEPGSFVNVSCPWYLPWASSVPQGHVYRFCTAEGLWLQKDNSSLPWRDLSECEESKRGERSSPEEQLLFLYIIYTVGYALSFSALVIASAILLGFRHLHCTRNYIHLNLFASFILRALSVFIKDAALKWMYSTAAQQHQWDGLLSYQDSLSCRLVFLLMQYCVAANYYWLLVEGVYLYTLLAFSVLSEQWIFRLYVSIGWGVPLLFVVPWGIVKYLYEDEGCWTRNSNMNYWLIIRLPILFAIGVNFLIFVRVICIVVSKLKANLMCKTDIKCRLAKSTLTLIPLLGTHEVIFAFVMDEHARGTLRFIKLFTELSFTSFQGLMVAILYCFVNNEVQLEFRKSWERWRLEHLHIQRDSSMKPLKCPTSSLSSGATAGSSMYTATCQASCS
GLP-1R inv ag: qHTS of GLP-1 Receptor Inverse Agonists (Inhibition Mode); hit rate 1.6% among 410,000; HEK293 GLP-1R CRE-luciferase, luminescence, 24 h; GLP-1R form is constitutively active; Glucagon-like peptide 1 receptor (Homo sapiens), P43220; Potency, µM (top dose mostly 38.3 µM), for inactives: at the top dose activity change, negative = inhibition, most hits filed as inhibitors; note: % is set by controls: 0 for no effect and ±100 for the full control effect; nearly all actives have a fitted effect of over 55% in size
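Luminescence readout: a drop in cAMP-driven luciferase signal flags inverse agonism at a constitutively active GLP-1R stably expressed in HEK293. Compound exposure lasted 24 hr at 37 deg C, 5% CO2.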
PTHR1 ag: qHTS for PTHR1 Agonists: Primary Screen; Parathyroid hormone/parathyroid hormone-related peptide receptor (Homo sapiens), Q03431; HEK293 GP2 PTHR1 cells, GloSensor cAMP luminescence, 1 h; Potency, µM (top dose mostly 115 µM), inactives show at the top dose activation, most hits filed as activators; hit rate 0.075% among 410,000; AID 743266, 2014; note: nearly all actives have a fitted effect of over 55% in size
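HEK-293-derived GP2 cells expressing PTHR1 and a GloSensor cAMP reporter, 3,000/well, plated overnight, given luciferin plus IBMX (each 0.5 mM as added) for 1 h at 37 °C, then compound for 1 h at 37 °C. Luminescence was read after 15 min at room temperature.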
An asterisk follows results filed as active; i = inactive; ? = inconclusive; / = no result shown; [ ] = remark or other dose. Most compounds without a hit are left out; they make up all but 1.7% or so of the library. Calls come from the whole dose curve; as a rule, active = well fitted curve in the direction sought with a large enough effect; inconclusive = small, poorly fitted or top-dose-only effect, or another doubt; inactive = no such curve, though single readings can be large; an effect the other way counts as inactive or inconclusive. Potency is the fitted concentration of half-maximal effect.

SMILES	HEK293 tox	GLP-1R agonist	GLP-1R inv ag	PTHR1 ag
Cc1ccc(N2C(=O)CSC23C(=O)N(CC(=O)Nc2ccccc2F)c2ccccc23)cc1C (stereo unspecified)	-7%	0%	4%	-53%
COc1ccc(S(=O)(=O)Nc2ccccc2-c2nnn(CC(=O)Nc3ccccc3OC)n2)cc1	-34%	-3%	?	-26%
N/C(=N\OC(=O)c1ccc(Cl)cc1Cl)c1ccccn1	-1%	-5%	5.6µM*	-38%
Nc1c(C(=O)NCCc2ccccc2)sc2nc(N3CCOCC3)c3c(c12)CCCC3	19%	22%	8.9µM*	-2%
Nc1ccccc1SCc1csc(-c2ccc(Cl)cc2)n1	28%	21%	10µM*	-47%
Cc1ccc(NNC(=O)C(O)(c2cccc(C(F)(F)F)c2)c2cccc(C(F)(F)F)c2)cc1	?	-29%	3.2µM*	-34%
Cc1ccc(Sc2ncccc2COC(=O)Nc2ccccc2)cc1	-2%	0%	7.9µM*	-46%[57.5 µM]
O=C(Nc1ccccc1)C1=C[C@H](c2csc3ccccc23)C[C@H](OCc2ccc(CO)cc2)O1	-17%	-9%	10µM*	i
O=C(NCc1ccccc1Cl)c1ccc(Cn2c(SCc3ccccc3)nc3cccnc32)cc1	-8%	/	-14%	i
CN(C)c1nc(NCc2ccccc2)nc(N/N=C/c2ccc(Br)cc2)n1	4%	4%	-4%	i
O=C1NCC(c2ccccc2)C1C(=O)N/N=C/c1ccc(Cl)s1 (stereo unspecified)	-1%	9%	-22%	-24%
O=C(CCc1nc2cccnc2n1Cc1cccs1)Nc1cccc(C(F)(F)F)c1	1%	/	?	-28%
CCc1ccccc1Nc1ncnc2c1cnn2-c1ccc(C)cc1C	-9%	/	13µM*	i
COc1ccc(NC(=O)c2oc3ccccc3c2NC(=O)Cc2coc3c(C)c(C)ccc23)cc1	-29%	/	?	i
CSc1ncc(C(=O)NCc2cccc(Br)c2)c(-c2ccccc2)n1	5%	/	-19%	-28%
Cc1cc(C)c2sc(N(CCN(C)C)C(=O)c3cc(Cl)sc3Cl)nc2c1	-1%	5%	?	i
Cc1ccc(NC(=O)c2cc3ccccn3n2)cc1F	0%	/	-4%	-43%
Cn1c(=O)c2[nH]c(C3CCC3)nc2n(C)c1=O	24%	1%	11%	9%
CCOCCCNCc1ccc(OC)cc1	-23%	0%	-15%	i
COc1ccc(/C=C2/SC(=S)N(n3c(C)ccc3C)C2=O)cc1	-21%	-7%	?	-20%
COc1cc(NS(=O)(=O)c2cc(C)ccc2OC)c(OC)cc1Cl	0%	1%	-42%	i
FC(F)(F)c1cccc(NC(=S)Nc2ccc(Cl)c(Cl)c2)c1	-29%	0%	?	-21%
COc1ccc(CC(=O)NCC2CCCN(Cc3ccc(OC(F)(F)F)cc3)C2)cc1 (stereo unspecified)	-1%	21%	10µM*	-23%
O=C(Nc1ccccc1N1CCCC1)C1CCN(S(=O)(=O)c2cccc(C(F)(F)F)c2)CC1	-21%	2%	?	i
CC(C)(C)C(=O)N/C(N)=N/c1nc2ccccc2o1	?	5%	11µM*	-30%
SMILES	HEK293 tox	GLP-1R agonist	GLP-1R inv ag	PTHR1 ag
FC(F)(F)c1cccc(NC(=S)N(CCCN2CCCC2)Cc2cccn2Cc2ccc(Cl)cc2)c1	-93%	3%	6.3µM*	i
Cc1nn(Cc2ccc(Cl)cc2)c(C)c1NC(=O)c1c(-c2ccccc2)noc1C	-18%	1%	?	-17%
COc1ccccc1CNC(=O)c1cc(-c2ccccc2)nn1Cc1cc(C)no1	10%	7%	?	-2%
CN1CCN(CCCNC(=O)c2ccc(/C=C3\Sc4ccccc4N(Cc4ccc(F)cc4)C3=O)cc2)CC1	4%	-5%	10µM*	0%
CCN(Cc1ccccc1)C(=O)Cn1c(=O)oc2cc(S(=O)(=O)N3CCCCCC3)ccc21	-5%	/	?	-34%
CC1C/C(=C/c2ccccn2)C(=O)/C(=C/c2ccccn2)C1 (stereo unspecified)	4.5µM*	-5%	-91%	-33%
N#Cc1cc([N+](=O)[O-])cnc1Nc1ccccc1	7%	8.9µM*	48%	i
O=C(CSc1nc(-c2ccc(F)cc2)[nH]c1-c1ccccc1)NCC1CCCO1 (stereo unspecified)	-1%	/	-28%	?
